Reference: PubChem BioAssay AID1159580 (chemical genetic matrix, 2015)
Several values for one entry are separate records, joined by “and”; a condition that tells them apart may be missing. Equal entries are not always repeated. Screen size: about 5,500 compounds; about 2,000 (36%) were called active. Not shown: some 18% with an inconclusive outcome. Cut-off read from the data, not from the text of the source: active = normalized growth mostly below about 0.91 (no sharp cut-off); inconclusive = no clear call, values can overlap the other calls; inactive = mostly above about 0.92. The list shows a part of the results.

Experiment: chemical genetic growth profiling, strain panel (AID 1159580);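 note: tested at 20 µM; growth read once vehicle control cultures reached saturation at 30 °C; 1 = growth at the plate median or of vehicle wells; lower values mean less growth of the strain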
Conditions: S. cerevisiae deletion strains, growth OD

Measured: normalized growth

OC(CCN1CCCCC1)(c1ccccc1)c1ccccc1
inactive: locus YAL021C, strain ccr4, active compounds read low 1.01 | locus YAL026C, strain drs2, active compounds read low 0.985 | locus YAL030W, strain snc1, active compounds read low 0.99 | locus YBL061C, strain skt5, active compounds read low 0.986 | locus YBR009C, strain hhf1, active compounds read low 0.939 | locus YBR021W, strain FUR4, active compounds read low 1.02 | locus YBR023C, strain chs3, active compounds read low 0.99 | locus YBR171W, strain sec66, active compounds read low 0.987 | locus YBR229C, strain ROT2, active compounds read low 1 | locus YBR231C, strain swc5, active compounds read low 1.01 | locus YBR279W, strain paf1, active compounds read low 0.995 | locus YCL011C, strain gbp2, active compounds read low 0.969 | locus YCL016C, strain dcc1, active compounds read low 0.975 | locus YCL029C, strain bik1, active compounds read low 1.01 | locus YCL061C, strain MRC1, active compounds read low 1 | locus YCL069W, strain vba3, active compounds read low 0.977 | locus YCR088W, strain abp1, active compounds read low 0.983 | locus YDL005C, strain med2, active compounds read low 1.01 | locus YDL035C, strain GPR1, active compounds read low 1.04 | locus YDL040C, strain nat1, active compounds read low 0.992 | locus YDL074C, strain BRE1, active compounds read low 1.03 | locus YDL101C, strain DUN1, active compounds read low 1.01 | locus YDL134C, strain PPH21, active compounds read low 1.03 | locus YDL185W, strain tfp1, active compounds read low 1.01 | locus YDL192W, strain arf1, active compounds read low 1.02 | locus YDR001C, strain nth1, active compounds read low 0.989 | locus YDR069C, strain doa4, active compounds read low 0.997 | locus YDR101C, strain arx1, active compounds read low 0.993 | locus YDR137W, strain rgp1, active compounds read low 1.01 | locus YDR159W, strain sac3, active compounds read low 1.01 | locus YDR162C, strain NBP2, active compounds read low 1.01 | locus YDR195W, strain ref2 1.02 | locus YDR297W, strain sur2, active compounds read low 0.984 | locus YDR318W, strain mcm21, active compounds read low 1.01 | locus YDR334W, strain swr1, active compounds read low 0.99 | locus YDR335W, strain msn5, active compounds read low 0.986 | locus YDR388W, active compounds read low 1.01 | locus YDR392W, strain spt3, active compounds read low 0.886 | locus YDR502C, strain sam2, active compounds read low 1 | locus YEL003W, strain gim4, active compounds read low 0.98 | locus YEL037C, strain rad23, active compounds read low 0.985 | locus YEL061C, strain CIN8 (second series), active compounds read low 0.977 | locus YEL061C, strain CIN8, active compounds read low 1.01 | locus YER015W, strain faa2, active compounds read low 0.994 | locus YER016W, strain bim1, active compounds read low 0.997 | locus YER110C, active compounds read low 1.01 | locus YER111C, strain swi4, active compounds read low 0.983 | locus YER155C, strain BEM2 (second series), active compounds read low 0.995 | locus YER155C, strain BEM2, active compounds read low 1 | locus YER167W, strain BCK2, active compounds read low 1.01 | locus YFR010W, strain ubp6, active compounds read low 0.987 | locus YGL078C, strain dbp3, active compounds read low 1 | locus YGL086W, strain mad1, active compounds read low 1 | locus YGL167C, strain pmr1, active compounds read low 0.984 | locus YGL173C, strain kem1, active compounds read low 0.986 | locus YGL227W, strain vid30, active compounds read low 0.989 | locus YGL240W, strain doc1, active compounds read low 1.02 | locus YGL248W, strain PDE1, active compounds read low 1.01 | locus YGL253W, strain hxk2, active compounds read low 1.02 | locus YGR078C, strain PAC10, active compounds read low 1.01 | locus YGR135W, strain pre9, active compounds read low 1.01 | locus YGR252W, strain gcn5, active compounds read low 1.01 | locus YHR013C, strain ard1, active compounds read low 1.01 | locus YHR027C, strain rpn1, active compounds read low 0.99 | locus YHR030C, strain SLT2, active compounds read low 1.01 and 1.03 | locus YHR079C, strain IRE1 (second series), active compounds read low 1.01 | locus YHR079C, strain IRE1, active compounds read low 1.03 | locus YHR094C, strain hxt1, active compounds read low 1.01 | locus YHR129C, strain ARP1, active compounds read low 1 | locus YHR142W, strain chs7, active compounds read low 0.946 | locus YHR200W, strain rpn10, active compounds read low 1.01 | locus YIL066C, strain RNR3, active compounds read low 1.01 | locus YIL073C, strain SPO22, active compounds read low 1.09 | locus YIL125W, strain kgd1, active compounds read low 1.01 | locus YIR030C, strain dcg1, active compounds read low 1.01 | locus YJL092W, strain hpr5, active compounds read low 0.988 | locus YJL095W, strain BCK1 (second series), active compounds read low 0.982 | locus YJL095W, strain BCK1, active compounds read low 0.996 and 1.05 | locus YJL115W, strain asf1, active compounds read low 0.982 | locus YJL129C, strain trk1, active compounds read low 0.987 | locus YJL134W, strain LCB3, active compounds read low 1 | locus YJL154C, strain vps35, active compounds read low 0.984 | locus YJL164C, strain tpk1, active compounds read low 0.967 | locus YJL166W, strain qcr8, active compounds read low 1 | locus YJL168C, strain set2, active compounds read low 1.01 | locus YJL187C, strain SWE1 (second series), active compounds read low 1.01 | locus YJL187C, strain SWE1, active compounds read low 0.996 | locus YJR043C, strain POL32, active compounds read low 1.04 | locus YJR066W, strain TOR1, active compounds read low 0.938
